Screens deposited in PubChem by National Center for Advancing Translational Sciences (NCATS).
ATXN viability = viability counter-screen for ATXN expression inhibitors; Potency, µM (highest dose often 56.7 µM), usual class: cytotoxic; S2 cells (HEK-293 line with an ATXN2-luciferase reporter) viability, CellTiter-Fluor protease fluorescence, 24 h; 400,000 compounds, 0.49% hits; note: nearly all actives have a fitted effect of over 40% in size
IL-1B inflam inh = blocks inflammasome-driven IL-1 beta release; 360,000 compounds, 4.7% hits; activity change, % at 57.5 µM; THP-1 LPS/ATP IL-1B secretion, AlphaLISA, 16 h; active compounds read low; in the data active = activity change below about -50%; inconclusive = mostly about -30% to -49%
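Secreted IL-1B measured by AlphaLISA bead assay after 16 h compound exposure of THP-1 cells; compounds (final up to 57.5 uM) added 1 h before LPS (250 ng/mL) and ATP (1.25 mM) stimulation; lower signal means less secretion.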
DRD3 agonist = agonists of human D3 dopamine receptor. P35462. D3R DiscoveRx beta-arrestin cells, luminescence, 90 min. max activation, %. 410,000 compounds, 0.58% hits; in the data active = max activation above about 30%
Target sequence (P35462 whole entry, looked up): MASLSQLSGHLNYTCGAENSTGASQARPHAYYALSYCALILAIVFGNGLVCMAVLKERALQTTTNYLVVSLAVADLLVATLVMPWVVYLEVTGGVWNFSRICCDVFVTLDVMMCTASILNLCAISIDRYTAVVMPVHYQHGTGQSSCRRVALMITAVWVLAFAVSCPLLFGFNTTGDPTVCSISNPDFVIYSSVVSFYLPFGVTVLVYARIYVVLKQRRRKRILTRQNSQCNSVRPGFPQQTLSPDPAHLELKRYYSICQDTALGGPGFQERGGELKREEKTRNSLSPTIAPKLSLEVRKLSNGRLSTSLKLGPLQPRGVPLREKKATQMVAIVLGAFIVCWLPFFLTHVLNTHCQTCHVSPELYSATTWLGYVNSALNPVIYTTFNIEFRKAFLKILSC
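Agonist mode: compounds and dopamine controls were applied to plated cells for 90 min at 37 degrees C after an overnight attachment at 1500 cells/well. Luminescent read-out followed 30 - 60 minutes at room temperature with DiscoveRx detection reagent.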
Integrin act MD = integrin-mediated muscular dystrophy alleviation activation | alpha7betagal myoblasts, beta-gal FDG fluorescence, 48 h | Potency, µM (doses to about 38.3 µM), most hits filed as activators | 350,000 compounds, 0.064% hits | AID 624291; note: nearly all actives have a fitted effect of over 60% in size
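alpha7betagal+/- myoblasts (passage 13, 250/well) treated 48 h at 37C with compounds at 1:260 dilution of DMSO stock. Lysed, then beta-galactosidase activity read as FDG fluorescence (ex 480/em 540) after 30 min, with pre-read for autofluorescence.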
ATXN2 expr inh = ATXN2 expression inhibition; HEK-293 ATXN2-luciferase reporter, luminescence, 24 h; Potency, µM (top dose mostly 57 µM), most hits filed as inhibitors; 360,000 compounds, 0.72% hits; AID 1745845; note: nearly all actives have a fitted effect of over 55% in size
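ATXN2-luciferase reporter cells (luciferase flanked by upstream and downstream ATXN2 gene portions) were treated 24 h at 37 °C with compounds at up to 57 uM. SteadyGlo luminescence gave expression; GF-AFC fluorescence gave viability.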
D3 antag = blocks the human D3 dopamine receptor; max response, negative = inhibition, %; AID 652054; 360,000 compounds, 2.5% hits; P35462; D3R cells, DiscoveRx beta-arrestin luminescence, antagonist mode; active compounds read low; in the data active = max response below about -50%; inconclusive = no clear call, values can overlap the other calls
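Cells plated overnight at 1500 cells/well, then exposed to library compounds with dopamine controls for 90 minutes at 37 degrees C. DiscoveRx reagent added for 30–60 minutes at room temperature; luminescence read, quantitative HTS format.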
Each line names hits and unclear results; the compound was inactive in the other large screens. A selection: hits, their analogues and other compounds. The true share with any hit is near 7%. Unless noted, calls come from the whole dose curve; as a rule, active = well fitted curve in the direction sought with a large enough effect; inconclusive = small, poorly fitted or top-dose-only effect, or another doubt; inactive = no such curve, though single readings can be large; an effect the other way counts as inactive or inconclusive.

CCN(CC)C(=O)C1CCCN(C/C=C/c2ccccc2[N+](=O)[O-])C1 (stereo not given)	ATXN viability inconclusive
COC(=O)CN1CCN(C(c2ccccc2)c2ccccc2)CC1	none
COc1ccc(C(O)(C(C)C)C(CN2CCOCC2)c2ccc(Cl)cc2)cc1 (stereo not given)	D3 antag -54.9 (no result: ATXN2 expr inh)
Cn1c(C=O)c(C#Cc2ccccc2)c2ccccc21	ATXN viability inconclusive, DRD3 agonist 39
CCN(c1ccccc1)S(=O)(=O)c1cccc(C(=O)NCC(c2ccco2)N2CCCCC2)c1 (stereo not given)	ATXN viability inconclusive, IL-1B inflam inh -55, D3 antag inconclusive
OC1(c2cccc(F)c2)CCN(Cc2ccncc2)CC1	D3 antag -78
CC(C)CNC(=O)C1(C)CCCN1C(=O)C(C)(C)Oc1ccc(Cl)cc1 (stereo not given)	D3 antag -100 (no result: Integrin act MD)
CCN1CCN(C(=O)Cn2nc(C)c3sc4ccccc4c3c2=O)CC1	Integrin act MD inconclusive
CCN(CC)CC(O)CNc1ccnc2c(Cl)ccc(Cl)c12 (stereo not given)	ATXN viability inconclusive, IL-1B inflam inh -66
C[C@H](CO)N1C[C@H](C)[C@@H](CN(C)Cc2ccc(Cl)c(Cl)c2)Oc2c(NS(=O)(=O)c3ccc(F)cc3)cccc2C1=O	ATXN viability inconclusive, IL-1B inflam inh -82, ATXN2 expr inh inconclusive
COCC(C)NC(=O)NC(=O)c1ccc(Cl)cc1 (stereo not given)	D3 antag -103.9
CCOc1ccc2[nH]c3c(NCCOC)ncnc3c2c1	none
CCOC(=O)c1nnc(-c2ccc(C)cc2)nc1Sc1cccc(Cl)c1	none
CCC(=O)NCCCCCCNC(=O)CC	none
COc1ccc(CSc2nnnn2-c2ccccc2)cc1	none
Cc1c(C(=O)c2ccccc2)c2ccccn2c1CCc1ccccn1	IL-1B inflam inh -74
CN(C(=O)COc1cc(C(F)(F)F)nn1C)c1ccccc1	none (no result: ATXN2 expr inh)
O=C(CC(C(=O)O)c1ccc(F)cc1)c1ccc(Cl)cc1 (stereo not given)	none
CCN(CC(=O)NCc1ccc(F)cc1)S(=O)(=O)c1ccc(C)cc1	none
O=C(CN1CCN(c2ccccc2F)CC1)c1ccc2cc[nH]c2c1	D3 antag -63.3
O=C(Cn1c(C(=O)NCCCN2CCOCC2)cc2sccc21)c1ccccc1	ATXN viability inconclusive, D3 antag inconclusive
COc1cc(CNc2nc3ccccc3[nH]2)cc(OC)c1OC	D3 antag inconclusive
CCCc1[nH]nc2c1C(/C(C)=C/c1ccccc1)C(C#N)=C(N)O2 (stereo not given)	ATXN viability inconclusive, IL-1B inflam inh -93.5, ATXN2 expr inh inconclusive
O=C(Cn1c(=O)n(Cc2ccccc2)c(=O)c2oc3ccccc3c21)Nc1ccc(Cl)cc1	ATXN viability inconclusive (no result: IL-1B inflam inh, Integrin act MD, D3 antag)
N#CC1(C(N)=O)OC12CCS(=O)(=O)c1ccccc12 (stereo not given)	none
O=C1C(Cl)=C(NCCCN2CCOCC2)C(=O)c2ccccc21	ATXN viability inconclusive, IL-1B inflam inh -96, ATXN2 expr inh inconclusive, D3 antag inconclusive
Cc1cccc(-c2ccc3[nH]c4c(c3c2)CCN2C[C@@H]([C@H](C)O)[C@@H](N(C)C(=O)Nc3ccc(F)cc3)C[C@@H]42)c1	ATXN2 expr inh inconclusive (no result: ATXN viability)
CC(C)(C)c1csc(N/N=C/c2cccnc2)n1	IL-1B inflam inh -99
COc1ccc(Br)cc1CN(C)CC(=O)NCc1ccc(F)cc1	IL-1B inflam inh inconclusive (no result: ATXN viability)
O=C1C=C(c2ccc(Oc3ccccc3)cc2)C[C@@H](c2ccc(F)cc2)C1	IL-1B inflam inh inconclusive, D3 antag -73
CC(C)NC(=O)Cn1cc(C(=O)C(=O)N2CCOCC2)c2ccccc21	ATXN viability inconclusive
COC(=O)[C@H](C)N(Cc1ccc(Cl)c(Cl)c1)S(=O)(=O)CCN1CCCC1	D3 antag -67.8
COc1ccc(-n2nc([N+](=O)[O-])c(=NC3CCN(Cc4ccccc4)CC3)n2O)cc1	ATXN viability inconclusive, D3 antag -50.7
Cc1ccc(CN2CCSc3ccc(C(=O)Nc4ccc(C)cc4)cc32)cc1	none (no result: IL-1B inflam inh, Integrin act MD, D3 antag)
CCN1CCCC(OC(=O)c2cc(-c3ccc(C)cc3)nc3ccccc23)C1 (stereo not given)	IL-1B inflam inh -147 (no result: ATXN viability)
CCN=c1scc(-c2cccs2)n1/N=C/c1cc(OC)ccc1O	IL-1B inflam inh -62
Oc1c(Cl)cc(Cl)cc1/C=N/NC(=S)NC1CC2C=CC1C2 (stereo not given)	ATXN2 expr inh inconclusive, D3 antag -85.4 (no result: ATXN viability)
CCN(CC)CCCNc1nc2ccccc2c2[nH]c3ccc(OC)cc3c12	ATXN viability 5.97µM, IL-1B inflam inh -98.1, ATXN2 expr inh inconclusive
O=C(c1ccc(S(=O)(=O)Nc2ccccc2F)cc1)N1CCC1	none
COC(=O)c1[nH]c2ccccc2c1NC(=O)CN1CCN(C/C=C/c2ccccc2)CC1	ATXN viability inconclusive, IL-1B inflam inh -76, ATXN2 expr inh inconclusive, D3 antag inconclusive
CSc1nc(O)c(/C=C2\C=Nc3ccccc32)[nH]1	none
O=C1c2ccccc2C(=O)N1CCC#C/C=C1\c2ccccc2C(=O)N1c1ccccc1	ATXN viability 28.2µM
COc1cc(NS(=O)(=O)c2ccc(NC(=S)NC(=O)c3cccs3)cc2)nc(OC)n1	none
CCn1ncc(CN2CCCC(C(=O)Nc3cccc(-c4cc5ccccc5[nH]4)c3)C2)c1C (stereo not given)	IL-1B inflam inh -94, ATXN2 expr inh inconclusive
COc1ccc(Cl)cc1C(=O)NNC(=O)C1COc2ccccc2O1 (stereo not given)	none
COCCNC(=O)c1ccc(NC(=O)C2(c3ccccc3)CCCC2)cc1	none
Cc1ccc(NC(=O)Nc2cnc3ccccc3c2)cc1	none
CSc1ncccc1C(=O)N1CCCC(C(=O)c2ccc3ccccc3c2)C1 (stereo not given)	IL-1B inflam inh -56.2
CCCCCCCCCS(=O)(=O)Nc1cc(C)ccn1	none
Cc1csc(NC(=O)CCNS(=O)(=O)c2ccc3c(c2)c(=O)n(C)c(=O)n3C)n1	D3 antag -92.8
O=C(/C=C/c1ccccc1)CCN1CCCCC1	ATXN viability inconclusive, IL-1B inflam inh -90.5, ATXN2 expr inh inconclusive, D3 antag -87.7
C=CCn1c(C)cc(C(=O)COC(=O)c2ccc3c(c2)NC(=O)CS3)c1C	IL-1B inflam inh inconclusive
CCCN(CCC)CCc1cccc2c1CC(=O)N2	DRD3 agonist 81 (no result: IL-1B inflam inh, Integrin act MD, D3 antag)
Cn1nc(C(C)(C)C)cc1NC(=O)Nc1ccc(F)cc1F	none
